PubChem BioAssay (NCI)
Compounds without any hit were thinned out: in the full panel of roughly 83,000, 20% have a hit.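 Results are percent growth after 48 hours of single-concentration exposure. 100 means growth as in untreated cells, lower positive values show inhibition; negative values down to -100 show cell death.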 Values without a mark were called inactive. The source made the active and inactive calls. The calls were made as follows: active = growth percent below 10; inactive = the rest.

test system: MDA-MB-435 melanoma; test: NCI-60 one-dose screen, 48 h (100 = growth as untreated, 0 = no growth, -100 = all killed); details: 10 µM unless noted

SMILES | growth
COc1ccc(-c2cc(-c3ccc(OC)cc3)nc(NCCCNc3ccnc4cc(Cl)ccc34)n2)cc1 | -69.9% (active)
Cn1cc(/C=C2/C(=O)Nc3ccccc32)c2ccccc21 | 106%
CC[C@H](CC[C@@H](C)[C@H]1CC[C@H]2[C@@H]3CC[C@@H]4CC(=O)/C(=C\c5ccncc5)C[C@]4(C)[C@H]3CC[C@]12C)C(C)C | 101%
CCOC(=O)c1c(-c2ccc(Cl)cc2)c(C#N)c2c(C#N)c(N)nn2c1N | 5.38% (active)
CC1O[C@@H]2C[C@@](O)([C@H]1O)n1c3ccccc3c3c4c(c5c6ccccc6n2c5c31)C(=O)NC4=O (stereo partly drawn) | 43.1%
O=C1Nc2ccccc2/C1=C/c1cn(C[C@@H](O)Cn2c3ccccc3c(=O)c3ccccc32)c2ccccc12 | 85.1%
Cc1cscc(C)c1=S | 104%
Clc1nccc2c(-c3csc(-c4c[nH]c5ccccc45)n3)c[nH]c12 | 53.9%
Cc1ccc2[nH]c(-c3ccc(S(C)(=O)=O)cc3)c(/C=N/N=C(N)N)c2c1 | -21.9% (active)
Nc1n[nH]c2ccc([C@@H]3Nc4cc5[nH]ncc5cc4[C@H]4C5CCC(C5)[C@@H]34)cc12 (stereo partly drawn) | -41.2% (active)
Cc1[nH]c(C(=O)Nc2ccc(C(N)=O)cc2NC(C)C)c(Cl)c1Cl | 101%
COc1cc(C(=O)/C=C/c2ccc(N3CCN(C)CC3)cc2)cc(OC)c1OC | 95.5%
C#CCn1cnc2c(Nc3cccc(NC(=O)CCl)c3)ncnc21 | 22.6%
